# Source: PubChem
# Algae TAG accum = algal TAG accumulation induction. Chlamydomonas reinhardtii TAG, Nile Red fluorescence, 72 h. calls only at 10 µM (by protocol). actives 0.84% (n = 44,000). AID 1159537; call rule not given here;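 also: hits raise Nile Red signal meaning more stored TAG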
# * marks the source's active call; other numbers are inactive results; i = inactive; + = active, no number. The full list was thinned out, with hits kept by preference.
SMILES,Algae TAG accum
CN(C)c1ccc(CN2CCN(c3ccc(F)cc3)CC2)cc1,i
Cc1ccccc1-n1c(/C=C/c2ccc([N+](=O)[O-])o2)nc2ccccc2c1=O,i
O=c1c2ccccc2nc(/C=C/c2cccnc2)n1-c1ccc([N+](=O)[O-])cc1,i
Brc1ccc(CN2CCN(c3ccccc3)CC2)cc1,+
CC(C)OC(=O)N1CCN(/C(N)=N\[N+](=O)[O-])CC1,i
O=C(c1ccccc1Cl)N1CCOCC1,i
Clc1ccc(N2CCN(Cc3ccc4c(c3)OCO4)CC2)cc1,+
Fc1ccc(CN2CCN(c3ccccc3Cl)CC2)cc1,+
OCCN1CCN(Cc2ccc(F)c(F)c2)CC1,i
COc1cccc(CNCCc2ccc(F)cc2)c1OC,i
Cc1ccc(N2CCN(CCc3ccccc3)CC2)cc1,+
Cc1cc([N+](=O)[O-])c(N2CCN(C)CC2)cc1N,i
CCN1CCN(Cc2cc(F)ccc2F)CC1,i
CCOc1ccccc1CN1CCN(c2ccccc2C)CC1,i
Cc1ccc(CN2CCN(c3ccccc3C)CC2)cc1,i
CC(=O)c1ccc(N2CCN(C)CC2)c(F)c1,i
Clc1ccc(CCNCc2cccnc2)c(Cl)c1,i
Cc1ccc(C(=O)C(C)(C)NO)cc1,i
COc1ccccc1CN1CCN(Cc2ccc(SC)cc2)CC1,i
COc1ccc(OC)c(CNCCc2ccc([N+](=O)[O-])cc2)c1,+
Cc1ccccc1OCC(=O)N1CCN(C)CC1,i
COc1ccc(N2CCN(Cc3ccc(F)cc3)CC2)cc1,i
Fc1ccc(CN2CCN(c3cccc(Cl)c3)CC2)cc1,+
Fc1ccc(N2CCN(CCc3ccccc3)CC2)cc1,+
C(#CCN1CCCCC1)COc1ccccc1,+
SMILES,Algae TAG accum
CSc1ccc(CN2CCN(c3ccccc3C)CC2)cc1,i
Cc1ccccc1N1CCN(Cc2cccc([N+](=O)[O-])c2)CC1,i
COc1ccc(N2CCN(Cc3ccc(Cl)c(Cl)c3)CC2)cc1,i
COc1ccc(Br)cc1CN1CCN(C)CC1,i
O=C(CN1CCN(C(=O)c2ccco2)CC1)Nc1ccc(Cl)cc1C(=O)c1ccccc1,i
Clc1ccc(CN2CCN(Cc3ccc4c(c3)OCO4)CC2)cc1,i
CN(C(=O)C(Cl)(Cl)Cl)c1ccccc1,i
Cc1ccccc1N1CCN(Cc2ccc(F)cc2)CC1,+
CCOc1ccc(CN2CCN(c3ccccc3OC)CC2)cc1,+
Fc1ccc(CN2CCN(c3cccc(Cl)c3)CC2)c(F)c1,i
CCc1ccc(CN2CCN(c3ccccc3OC)CC2)cc1,i
CC(=O)c1ccc(NC(=O)C(Cl)(Cl)Cl)cc1,i
CC(C)c1ccc(CN2CCN(C)CC2)cc1,+
O=Cc1cn(Cc2nc(C(c3ccccc3)c3ccccc3)no2)c2ccccc12,i
CN1CCN(Cc2ccc(Cl)cc2)CC1,i
O=C(NC(=O)C(Cl)(Cl)Cl)NC1CCCC1,i
O=C(CC(O)C(Cl)(Cl)Cl)c1ccccc1 (centres undefined),i
COc1cccc(CN2CCN(Cc3ccccc3)CC2)c1,i
C=CCOc1ccc(/C=C/[N+](=O)[O-])cc1OC,i
CN1CCN(C(=O)COc2ccc(Cl)cc2Br)CC1,i
CS(C)=C1C(=O)NC(=O)N(CCc2ccc(F)cc2)C1=O,i
COC1CCCCC1NC1CCCC1 (centres undefined),i
COc1ccc(CN2CCN(c3cccc(OC)c3)CC2)cc1,i
CCOc1ccc(CN2CCN(c3ccc(OC)cc3)CC2)cc1,i
Cc1cccc(N2CCN(Cc3ccc(F)cc3)CC2)c1C,i
SMILES,Algae TAG accum
C(#CCN1CCOCC1)COc1ccccc1,i
OC1CCN(CCc2ccccc2)CC1,i
Oc1cccc(CN2CCN(c3ccccc3Cl)CC2)c1,i
COc1cccc(CN2CCN(c3cccc(Cl)c3)CC2)c1,i
CCOc1cc(CN2CCN(c3ccc(F)cc3)CC2)ccc1O,i
COc1ccc(CCN(C)Cc2ccc(OC)c(OC)c2)cc1OC,i
Cc1ccccc1CN1CCN(CCO)CC1,i
COc1ccc(CNCCc2ccccc2)cc1C,i
Nc1ccc(F)cc1C(=O)c1ccccc1,+
CN1CCN(Cc2c(Cl)cccc2Cl)CC1,i
O=[N+]([O-])c1ccc(CN2CCN(c3ccccc3)CC2)cc1,+
CN1CCN(Cc2ccc([N+](=O)[O-])cc2)CC1,i
CN1CCN(Cc2ccccc2)CC1,i
Cc1ccc(CN2C[C@@H]3C[C@@H](C2)c2cccc(=O)n2C3)cc1,i
CC(C)N1CCN(Cc2ccc(F)cc2)CC1,i
COc1ccc(CCNCc2ccc3c(c2)OCO3)cc1OC,i
CCOc1cc(CN2CCN(c3ccccc3C)CC2)ccc1O,i
Clc1ccccc1N1CCN(Cc2ccccc2)CC1,i
COc1ccc(CN2CCN(c3ccccc3OC)CC2)cc1O,i
Cc1ccccc1N1CCN(Cc2ccc(O)cc2)CC1,+
Fc1cccc(CNCCc2ccc3c(c2)OCO3)c1,i
CC(C)c1ccc(CN2CCN(CCO)CC2)cc1,+
OCCN1CCN(Cc2ccccc2)CC1,i
O=[N+]([O-])c1ccccc1CN1CCN(c2ccccc2Cl)CC1,i
COc1ccc(N2CCN(Cc3ccc(Cl)cc3)CC2)cc1,+
SMILES,Algae TAG accum
OCCN1CCN(Cc2ccc(F)cc2)CC1,i
Cc1ccccc1N1CCN(Cc2ccccc2)CC1,i
CCN1CCN(Cc2cccc(OC)c2)CC1,i
Cc1ccc(CN2CCN(CCO)CC2)cc1,+
C#CCOc1c(Cl)cc(/C=C/[N+](=O)[O-])cc1OC,i
O=c1c2ccccc2nc(/C=C/c2ccc(Br)cc2)n1-c1ccccn1,i
Cc1cccc(CN2CCN(c3ccccc3C)CC2)c1,i
C=CCC1(CC=C)C(=O)N(C)C(=O)N(C)C1=O,i
CCC(=O)N1N=C2C3CCN(CC3)C2C1c1ccc([N+](=O)[O-])cc1 (centres undefined),i
COc1ccccc1N1CCN(Cc2ccc(N(C)C)cc2)CC1,i
CCc1ccc(CN2CCN(CC)CC2)cc1,+
CN(CCc1ccccc1)Cc1ccncc1,i
c1ccc(CCN2CCOCC2)cc1,i
Brc1cccc(CN2CCN(c3ccccc3)CC2)c1,i
Cc1cccc(CN2C[C@@H]3C[C@@H](C2)c2cccc(=O)n2C3)c1,i
